The full list was thinned out, with hits kept by preference.
GPT2 inhibitor = GPT2 alanine aminotransferase inhibition | hit rate 0.25% among 100,000 | AID 1671188 | Potency, µM (highest dose often 57.7 µM), hits mostly inhibitors | Q8TD30 | Recombinant GPT2, coupled pyruvate oxidase/HRP Amplex Red fluorescence; further: nearly all actives have a fitted effect of over 60% in size
Target sequence (Q8TD30 whole entry, looked up): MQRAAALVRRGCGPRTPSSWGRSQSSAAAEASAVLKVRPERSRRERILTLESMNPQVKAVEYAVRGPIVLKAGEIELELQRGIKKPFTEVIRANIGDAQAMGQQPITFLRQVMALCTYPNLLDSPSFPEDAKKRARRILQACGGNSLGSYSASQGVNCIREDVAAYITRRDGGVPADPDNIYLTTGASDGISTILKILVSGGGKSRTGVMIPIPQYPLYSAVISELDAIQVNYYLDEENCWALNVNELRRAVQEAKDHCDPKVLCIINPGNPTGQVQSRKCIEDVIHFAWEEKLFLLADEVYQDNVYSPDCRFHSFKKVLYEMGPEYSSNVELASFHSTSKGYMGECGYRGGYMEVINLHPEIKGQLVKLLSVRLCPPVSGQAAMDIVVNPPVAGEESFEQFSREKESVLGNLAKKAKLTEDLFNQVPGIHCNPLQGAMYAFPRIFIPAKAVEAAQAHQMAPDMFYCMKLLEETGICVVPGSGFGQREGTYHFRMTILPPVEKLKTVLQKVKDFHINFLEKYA
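Fluorescence read-out: pyruvate from GPT2 turnover coupled to pyruvate oxidase, HRP and Amplex Red (0.2mM ThPP, 0.2U/mL PO and HRP, 50uM Amplex final). Substrates 250uM a-KG, 2mM L-alanine; enzyme 10ng/uL; 30 min RT.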
GPT2 inh cnf = confirmation of human GPT2 inhibitors | shares compounds with GPT2 inhibitor | GPT2 enzyme, coupled Amplex Red pyruvate fluorescence | Potency, µM, hits mostly inhibitors | hit rate 90% among 95
Of the large screens only hits and unclear results are named; the others gave an inactive call (follow-up assays come after a bar, where shown); ! = not active in a repeat. The call rests on the fitted dose curve; in most records, active means well fitted inhibition curve with a large enough effect; inconclusive means small, poorly fitted or top-dose-only effect; inactive means flat fitted curve, though single readings scatter.

COCCNC(=O)c1cc(N2CCOCC2)cc2c1OCCN2C	none (no result: GPT2 inhibitor) | GPT2 inh cnf 1.6
CC(C)NCC(O)c1ccc(O)c(O)c1 (stereo not given)	GPT2 inhibitor 17µM!
Oc1cc(O)cc(C=Cc2ccc(O)c(O)c2)c1	GPT2 inhibitor 4.3µM
O=C(NCc1ccc(F)cc1)c1nn(CCOc2ccccc2)c2c1CNCC2	none
CN1CCc2cc(Cl)c(O)cc2[C@@H](c2ccccc2)C1	none
Cc1ccc(Nc2ccnc(N3CCC(NC(=O)c4ccc(C(F)(F)F)cc4)CC3)n2)cc1	none
O=C(NCCc1ccc(F)cc1)c1cc(-c2cccs2)c2cccn2n1	none
Cc1ccc(Nc2ccnc(N3CCC(C(=O)NC4CCCC4)CC3)n2)cc1	none
O=C(NC[C@H]1OC[C@@H](NCc2ccccc2)[C@@H]1O)c1ccccc1	none
CC(C)(Cc1ccccc1)NCC(O)c1ccc(O)c(NS(C)(=O)=O)c1 (stereo not given)	none
COC(=O)N[C@H]1[C@H](OC(=O)c2ccccc2)[C@@H]2O[C@H]1c1ccccc12	none
Cc1cc(C)cc(-c2ccc(CN3CCCC(NC(=O)c4cccnc4)C3)cc2)c1 (stereo not given)	none
COCCOC1CN(C2CCN(S(=O)(=O)c3cccc(F)c3)CC2)C12CCCCC2 (stereo not given)	none
Oc1ccc(C=Cc2cc(O)cc(O)c2)cc1	none
O=C1CCC2(C(=O)NCCCN3CCCc4ccccc43)CCCC=C2N1C1CCCC1 (stereo not given)	none
COc1ccccc1-c1cc(C(=O)NCCc2ccc(F)cc2)nn2cccc12	none
Cc1ccc(-c2cc3c(=O)n(CCNC(=O)c4nn(C)c5ccccc45)ccn3n2)c(C)c1	none
CCCc1nnc(C[C@@H]2C[C@@H](C(C)C)[C@H](CNCc3cccnc3)C=C2C)o1	none
C=C[C@H]1[C@H](O[C@@H]2O[C@H](CO)[C@@H](O)[C@H](O)[C@H]2O)OC=C(C(=O)OC)[C@H]1CC=O	none
CC(C)c1ccccc1Cc1cc(C(=O)Nc2ccc(S(=O)(=O)c3ccccc3C(C)(C)C)cc2)c(O)c(O)c1O	GPT2 inhibitor 27µM
CC(=O)Nc1ccc(/C=N/NC(N)=S)cc1	none
O=C(CCCCCN1CCN(c2ccccc2-c2ccccc2)CC1)NC1CCCc2ccccc21 (stereo not given)	none
COc1ccc(C2(C(=O)NC3CCCc4c3[nH]c3ccccc43)CCOCC2)cc1 (stereo not given)	none
CO/N=C(/C(=O)N[C@@H]1C(=O)N2C(C(=O)O)=C(CSC(=O)c3ccco3)CS[C@H]12)c1csc(N)n1	none
C[C@@H](CN(C)C)CN1c2ccccc2Sc2ccccc21	none
Cc1noc(C)c1[S+](=O)([O-])N1CCCC1C(=O)N1CCC(c2ccccc2)CC1 (stereo not given)	none
CCN1CCN(C(=O)c2cn3cc(-c4ccc(OC)cc4)sc3n2)CC1	none
CCOC(=O)N1CCC(Nc2ccc(Cl)cc2N)CC1	GPT2 inhibitor 8.9µM
COc1cccc(-c2cccc(C(=O)N3CCCC3C(=O)N3CCC(c4ccccc4)CC3)c2)c1 (stereo not given)	none
O=c1cc(-c2ccc(O)c(O)c2)oc2cc(O)cc(O)c12	none
CNC[C@H](O)c1ccc(O)c(O)c1	GPT2 inhibitor 14µM!
CC(C)n1nc(-c2cc3cc(O)ccc3[nH]2)c2c(N)ncnc21	GPT2 inhibitor 8.9µM
Cc1cc(=O)oc2c(C=O)c(O)ccc12	none
COc1ccc(-c2nc(C)nc3c2CN(Cc2ccc(NC(C)=O)cc2)CC3)cc1	none
Cc1ccc(CNC(=O)c2ccc3c(c2)CN(Cc2ccc(N(C)C)cc2)CCO3)cc1	none
c1ccc(OCC2CN(Cc3ccc4[nH]ccc4c3)CC23CN(c2ccccc2)C3)cc1 (stereo not given)	none
O=C(NC1CC1)c1cn2cc(-c3ccc(F)cc3)sc2n1	none
Nc1cc(-c2ccncc2)c[nH]c1=O	GPT2 inhibitor 10µM
CC(C)NC(=O)c1ccc2nc(-c3ccccn3)oc2c1	none
CCN(CC)Cc1cnc2c(C(=O)Nc3ccc(OC)c(OC)c3)cnn2c1	none
O=C1OC(CN2CCOCC2)CN1/N=C/c1ccc([N+](=O)[O-])o1 (stereo not given)	none
c1csc(-c2ccnc(N[C@H]3CO[C@H]4[C@@H]3OC[C@@H]4NCC3CCCCC3)n2)c1	none
NC(=O)N/N=C/c1ccc([N+](=O)[O-])o1	GPT2 inhibitor 32µM!
CC(C)C(=O)Nc1ncc(-c2cc(C(F)F)nn2-c2c(Cl)cccc2Cl)s1	GPT2 inhibitor 10µM!
CN(C)CCn1nnnc1SCC1=C(C(=O)O)N2C(=O)[C@@H](NC(=O)Cc3csc(N)n3)[C@H]2SC1	GPT2 inhibitor 18µM
O=C1C(c2c(O)[nH]c3ccccc23)=Nc2ccccc21	none
COc1ccc(NC(=O)c2cn3ccnc(-c4ccc(C)cc4)c3n2)c(OC)c1	none
O=c1c(O)c(-c2ccc(O)c(O)c2)oc2cc(O)cc(O)c12	GPT2 inhibitor 14µM!
CCN1CCC(OCCCNC(=O)c2ccc(CC3CCN(C(C)=O)CC3)cc2)CC1	none
CN1CCC(NC(=O)c2ccc3c(c2)n(Cc2ccc(F)cc2)c(=O)c2ccnn23)CC1	none
COc1ccc(CNC(=O)N2CCOc3ccc(N(C)C)cc3C2)cc1	GPT2 inhibitor 1.8µM | GPT2 inh cnf 0.86
CC(C)=CC[C@@H](O)C1=CC(=O)c2c(O)ccc(O)c2C1=O	GPT2 inhibitor 12µM
C=CC1C(O[C@@H]2O[C@H](CO)[C@@H](O)[C@H](O)[C@H]2O)OC=C(C(=O)OC)C1CC(=O)O (stereo not given in full)	none
CC(C(=O)NCc1ccccc1)C1CCOCC1 (stereo not given)	none
O=C(NCc1cccc(F)c1)C1CCCN(Cc2cccc(-c3ccc(F)cc3F)c2)C1 (stereo not given)	none
COc1ccc(CC(=O)Nc2cc(-c3ccncc3)nn2-c2ccccc2)cc1	none
O=C(C1CCCC1)N1CCc2nc(-c3ccccc3)nc(-c3ccc(Cl)cc3)c2C1	none
O=C(C1CN(C2CCCCC2)C(=O)N1)N1CCC(Cc2ccccc2)CC1 (stereo not given)	none
O=[S+]([O-])(c1ccccc1)N1CCN(c2nccc(Nc3ccccc3Cl)n2)CC1	none
COc1cc(C(=O)O)ccc1NC(=O)C1NC(CC(C)(C)C)C(C#N)(c2ccc(Cl)cc2F)C1c1cccc(Cl)c1F (stereo not given)	none
O=C(NCCCc1ccccc1)C1CCN(c2nccc(Nc3ccccc3F)n2)CC1	none
Oc1cc(O)c2c(c1)O[C@H](c1ccc(O)c(O)c1)[C@H](O)C2	GPT2 inhibitor 28µM
COc1ccc(C(=O)N2CCN(c3nccc(Nc4ccccc4OC)n3)CC2)cc1	none
O=C(C1CCCN1C(=O)c1ccccc1Cl)N1CCC(c2ccccc2)CC1 (stereo not given)	none
Cc1ccc(OCc2nc(C3CCCN3C(=O)Nc3ccccc3)no2)cc1 (stereo not given)	none
CCOC(=O)N1CCC(NCCNC(=O)c2ccccc2C)CC1	none
c1ccc(-c2nc3ccncc3[nH]2)cc1	none
CN1CCOc2c(C(=O)NCC[S+](C)(=O)[O-])cc(-c3ccccc3)cc21	none
C[C@H](Cn1cnc2c(N)ncnc21)OCP(=O)(O)O	none
Oc1ccc(/C=C/c2cc(O)cc(O)c2)cc1	none
O=C(NCCc1ccc(F)cc1)C1CCCCN1Cc1ccc(-c2ccsc2)cc1 (stereo not given)	none
O=c1c(-c2ccc(O)cc2)coc2cc(O)cc(O)c12	none
